Screening data deposited in PubChem by National Center for Advancing Translational Sciences (NCATS).
A selection: hits, their analogues and other compounds. The true share with any hit is near 10%.
MCF10A rerep = inducers of DNA re-replication in MCF 10A breast cells. MCF 10A DNA re-replication, Hoechst nuclear intensity, 48 h. 350,000 tested, 2.9% active. AID 624296. Potency, µM (doses to about 46.1 µM), without a hit: top-dose activity, positive = re-replication, hits mostly activators; also: % of control where 0% means no effect; nearly all actives have a fitted effect of over 50% in size
KB-V1 MDR tox = kills drug-selected multidrug resistant KB-V1 cells | KB-V1 MDR cells viability, CellTiter-Glo, 72 h | 400,000 tested, 3.4% active | Potency, µM (series often up to 46.1 µM), usual class: cytotoxic; also: % is scaled to controls: 0 for no effect and ±100 for the full control effect; nearly all actives have a fitted effect of over 60% in size
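KB-V1, DMEM (no phenol red) + 10% FBS; cpd pin-transferred, titration series; 72 h, 37 degrees C; CellTiter-Glo, luminescence. Data normalized, curve-fit.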
KB-3-1 tox = KB-3-1 parental cell cytotoxicity | Potency, µM (titrated, usually from 46.1 µM), actives largely listed as cytotoxic | KB-3-1 viability, CellTiter-Glo ATP luminescence, 72 h | 400,000 tested, 1.4% active; also: % is scaled to controls: 0 for no effect and ±100 for the full control effect; nearly all actives have a fitted effect of over 60% in size
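Cells are dispensed, compounds pinned in, plates held at 37 °C for 72 h, then CellTiter-Glo is added and luminescence read after 10 minutes. Cell line: parental KB-3-1 in phenol-red-free DMEM, 10% FBS.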
SW480 rereplic = inducers of DNA re-replication in SW480 colon cancer cells; SW480 DNA re-replication, Hoechst DNA content imaging, 48 h; Potency, µM (top dose mostly 46.1 µM), for inactives: at the top dose re-replication activation, actives largely listed as activators; 340,000 tested, 1.8% active; also: % of control where 0% means no effect; nearly all actives have a fitted effect of over 55% in size
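250 cells/well; 23 nL cpd via pin tool; 48 hr, 37 C, 5% CO2; Hoechst 40 min; imager read of total nuclear intensity, ex 405/em 500-530 nm.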
RORgamma inh = ROR gamma (mouse) transcription inhibition; P51450; Drosophila S2 Gal4-RORgamma UAS-luciferase reporter, 20 h; Potency, µM (doses to about 53.6 µM), without a hit: at the top dose activity change, negative = inhibition, hits mostly inhibitors; 310,000 tested, 5.4% active; AID 2551; also: % is scaled to controls: 0 for no effect and ±100 for the full control effect; nearly all actives have a fitted effect of over 60% in size
Target sequence (P51450 whole entry, looked up, the tested form may be a part): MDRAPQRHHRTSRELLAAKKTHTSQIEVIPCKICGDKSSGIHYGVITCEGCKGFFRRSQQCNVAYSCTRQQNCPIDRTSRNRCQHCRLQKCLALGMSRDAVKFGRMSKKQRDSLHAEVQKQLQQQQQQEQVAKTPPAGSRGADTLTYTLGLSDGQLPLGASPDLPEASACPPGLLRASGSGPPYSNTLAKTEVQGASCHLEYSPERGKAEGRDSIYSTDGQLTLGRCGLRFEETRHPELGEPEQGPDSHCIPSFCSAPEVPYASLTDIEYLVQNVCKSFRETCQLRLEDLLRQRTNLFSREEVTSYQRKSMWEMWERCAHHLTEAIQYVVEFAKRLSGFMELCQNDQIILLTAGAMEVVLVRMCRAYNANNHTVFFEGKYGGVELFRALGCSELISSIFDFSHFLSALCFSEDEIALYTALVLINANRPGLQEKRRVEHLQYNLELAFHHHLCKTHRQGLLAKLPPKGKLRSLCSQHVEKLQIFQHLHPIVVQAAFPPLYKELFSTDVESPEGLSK
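Stable Schneider cell line, Gal4 DNA-binding domain fused to ROR gamma, UAS-luciferase. Cmpd 1 hr RT → CuSO4 700 uM final → 20 hr RT → luciferase reagent 10 min → luminescence.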
VP16 counter = inhibits Gal4-VP16 luciferase reporter, ROR gamma counter-screen; Drosophila S2 Gal4-VP16 UAS-luciferase, luminescence, 20 h; Potency, µM (highest dose often 53.6 µM), inactives show at the top dose activity, negative = inhibition, hits mostly inhibitors; 310,000 tested, 3.5% active;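 also: Gal4-VP16 expression switched on by copper sulfate through the metallothionein promoter; % is scaled to controls: 0 for no effect and ±100 for the full control effect; nearly all actives have a fitted effect of over 50% in size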
* = called active by the depositor; i = inactive; ? = inconclusive; . = no result shown; ! = not confirmed by another sample; [ ] = another dose, or the depositor's remark. Calls follow the shape of the dose curve; as a rule, active = well fitted curve in the direction sought with a large enough effect; inconclusive = small, poorly fitted or top-dose-only effect, or another doubt; inactive = no such curve, though single readings can be large; an effect the other way counts as inactive or inconclusive. Potency is read from the fitted curve at half-maximal effect.

SMILES | MCF10A rerep | KB-V1 MDR tox | KB-3-1 tox | SW480 rereplic | RORgamma inh | VP16 counter
COc1ccc(Cn2c(CCC(=O)NCc3cccc(Cl)c3)nc3cccnc32)cc1 | . | i | i | . | . | .
O=C(CSc1nc2ccccc2n1CCc1ccccc1)N1CCOCC1 | 5.4% | i | i | -8.3% | 64.6% | -0.9%
S=C1NC(c2cccs2)=CC(c2ccc(Br)cc2)N1 (centres undefined) | ? | ? | i | 20.6µM* | 3.55µM* | 3.98µM*
COc1ccc(CN(CCC(c2ccccc2)c2ccco2)C(=O)c2ccco2)cc1 (centres undefined) | ? | i | i | -3.6% | 25.9% | 3.7%
CCCCCCCC/C=C\CCCCCCCCCCCC(=O)O | . | . | . | . | -1.4% | -1.3%
COc1ccccc1CNC(=O)COC(=O)COc1ccccc1Cc1ccccc1 | -0.7% | i | i | -4.3% | . | .
N#CC(C(=S)Nc1ccccc1)c1nc2ccccc2[nH]1 (centres undefined) | ? | ? | i | ? | 1.12µM* | 2.51µM*
c1ccc(-c2csc3ncnc(N4CCc5ccccc5C4)c23)cc1 | ? | 16.4µM* | ? | ? | ? | 12.6µM*
O=C(N/N=C/c1ccc[nH]1)c1sc2ccccc2c1Cl | 14.2% | i | i | -2.6% | 0.316µM* | 0.562µM*
Cc1ccccc1C(=O)Nc1nc(-c2nnn(-c3ccc(C(C)C)cc3)c2C)ns1 | . | i | i | . | . | .
CCOc1cccc(-c2c(C(=O)N/N=C/c3ccncc3)nnn2-c2nonc2N)c1 | 2.5% | i | i | -18.1% | -13.0% | -10.5%
C=CCOCCN(C)C1=NS(=O)(=O)c2cc([N+](=O)[O-])ccc21 | ? | i | ? | 9.2µM* | -27.8% | -10.6%
Cc1[nH]nc2nc(SCC(=O)NC3CCCCC3)n(-c3ccc(Br)cc3)c(=N)c12 | 11.6µM* | i | ? | ? | ? | ?
Cc1nn(Cc2cccc(C(=O)N3N=C(C(F)F)CC3(O)C(F)F)c2)c(C)c1[N+](=O)[O-] (centres undefined) | ? | 8.2µM* | i | -4.2% | ? | -25.1%
COc1ccc(OC)c2sc(N(CCCN(C)C)C(=O)CCS(=O)(=O)c3ccccc3)nc12 | 5.8µM* | ? | 16.4µM* | ? | . | .
OCC1OC(n2ccc3c(NO)ncnc32)C(O)C1O (centres undefined) | 0.164µM* | 0.517µM* | 0.461µM* | ? | . | .
CCOC(=O)c1ccc(-n2cnc(-c3ccc([N+](=O)[O-])cc3)c2)cc1 | . | i | i | . | . | .
CCOC(=O)c1sc(NC(=S)NC(=O)C2CCCC2)cc1C | 8.7% | i | i | -0.4% | 4.47µM* | 3.16µM*
O=C(c1ccc2ccccc2c1)C1CCCN(S(=O)(=O)c2cccnc2)C1 (centres undefined) | 15.9% | 16.4µM* | i | 3.7% | 8.3% | ?
COc1ccc(C2c3c(n(C)c4ccccc34)C(=O)N2CC(=O)Nc2ccc(Cl)cc2)cc1 (centres undefined) | . | i | i | . | . | .
CCCCCCCCCC(=O)OCC(CO)OC(=O)CCCCCCCCC (centres undefined) | . | . | . | . | -2.9% | -3.9%
O=C(COc1ccc(Cl)cc1)NCCc1csc(-c2ccc(F)cc2)n1 | . | i | i | . | . | .
Cc1ccccc1Cn1c(=O)n(-c2ccc(Cl)cc2)c(=O)c2c3c(sc21)CCCC3 | . | i | i | . | . | .
CNc1ccccc1C(C)(C)c1cc(-c2cccc([N+](=O)[O-])c2)no1 | ? | i | i | ? | 23.2% | 1.3%
COc1cccc(-c2nc(SCC(=O)NC3CCCC3)c(-c3ccc(F)cc3)[nH]2)c1 | . | i | i | . | . | .
Cn1nc(C(C)(C)C)cc1C(=O)NCc1ccc2c(c1)OCO2 | -0.1% | ? | i | -7.4% | -13.0% | 1µM*
O=C(c1ccco1)N(CCCN1CCOCC1)c1nc(-c2ccc(Cl)cc2)cs1 | 10.3µM* | i | i | ? | -42.1% | -19.7%
